Measured values published in PMC5540273 (PLoS ONE, 2017).

Columns and labels:
Details in all cases: concentration: 1 μM, replicates: in singlicate; n = 1
[1] = test system: T1, RSK1(Kin.Dom.1-N-terminal)
T1 construct: gene RPS6KA1

[2] = test system: T2, RSK1(Kin.Dom.2-C-terminal)
T2 construct: gene RPS6KA1

[3] = test system: T3, RSK2(Kin.Dom.1-N-terminal)
T3 construct: gene RPS6KA3

[4] = test system: T4, RSK2(Kin.Dom.2-C-terminal)
T4 construct: gene RPS6KA3

[5] = test system: T5, RSK3(Kin.Dom.1-N-terminal)
T5 construct: gene RPS6KA2

[6] = test system: T6, RSK3(Kin.Dom.2-C-terminal)
T6 construct: gene RPS6KA2

[7] = test system: T7, RSK4(Kin.Dom.1-N-terminal)
T7 construct: gene RPS6KA6

[8] = test system: T8, RSK4(Kin.Dom.2-C-terminal)
T8 construct: gene RPS6KA6

S6K1 = test system: S6K1
SBK1 = test system: SBK1
SGK2 = test system: SGK2
SGK3 = test system: SGK3
SGK = test system: SGK
SIK2 = test system: SIK2
SIK = test system: SIK
SLK = test system: SLK
SNARK = test system: T9, SNARK
T9 construct: gene NUAK2

SNRK = test system: SNRK
SRC = test system: SRC
SRMS = test system: SRMS
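Also: KINOMEscan kinase panel screen.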

Row | Compound | %Inh [1] [%] | %Inh [2] [%] | %Inh [3] [%] | %Inh [4] [%] | %Inh [5] [%] | %Inh [6] [%] | %Inh [7] [%] | %Inh [8] [%] | %Inh (S6K1) [%] | %Inh (SBK1) [%] | %Inh (SGK2) [%] | %Inh (SGK3) [%] | %Inh (SGK) [%] | %Inh (SIK2) [%] | %Inh (SIK) [%] | %Inh (SLK) [%] | %Inh (SNARK) [%] | %Inh (SNRK) [%] | %Inh (SRC) [%] | %Inh (SRMS) [%]
1 | COC(=O)c1c(-c2ccccc2)c2cc(Br)ccc2c(=O)n1Cc1ccc(NC(=O)CCC(=O)O)cc1 | 0 | 5 | 0 | 29 | 16 | 15 | 0 | 26 | 0 | 1 | 18 | 0 | 6 | 0 | 6 | 1 | 0 | 0 | 25 | 0
2 | COc1cccc(C2=C(Nc3cccc(C(=O)O)c3)C(=O)NC2=O)c1 [SB-390770] | 0 | 0 | 4 | 15 | 8 | 0 | 20 | 10 | 6 | 18 | 11 | 48 | 8 | 7 | 10 | 35 | 72 | 0 | 0 | 0
3 | CCn1c(-c2nonc2N)nc2ccccc21 [SB-693162/GW549034] | 6 | 4 | 41 | 3 | 4 | 19 | 48 | 15 | 43 | 22 | 12 | 62 | 12 | 0 | 10 | 20 | 51 | 40 | 0 | 0
4 | Cc1c(Cn2c(C)nn3c(=O)cc(N4CCO[C@H](C)C4)nc23)cccc1C(F)(F)F [GSK2373690] | 49 | 0 | 9 | 0 | 22 | 0 | 0 | 0 | 9 | 28 | 13 | 0 | 26 | 0 | 1 | 18 | 0 | 0 | 1 | 0
5 | Fc1cccc(CSc2nnc(-c3ccc4c(c3)CCO4)o2)c1 | 0 | 23 | 14 | 18 | 0 | 8 | 15 | 16 | 9 | 0 | 24 | 9 | 8 | 0 | 12 | 5 | 12 | 10 | 5 | 0
6 | Nc1nccc2scc(-c3ccc4c(c3)CCN4C(=O)Cc3ccccc3)c12 [GSK2576924] | 9 | 20 | 0 | 0 | 8 | 7 | 0 | 11 | 2 | 2 | 0 | 16 | 0 | 4 | 0 | 14 | 16 | 3 | 2 | 10
7 | COc1cc2ncn(-c3cc(OCc4ccncc4Br)c(C(N)=O)s3)c2cc1OC [GW854278] | 0 | 22 | 19 | 0 | 20 | 0 | 25 | 7 | 0 | 2 | 3 | 16 | 4 | 6 | 26 | 95.9 | 0 | 0 | 0 | 0
8 | C[C@@H]1CC[C@H](C(=O)NC2CCCCC2)CN1c1cc(-c2ccc3c(N)n[nH]c3c2)nc(N)n1 [GSK2291363] | 31 | 6 | 32 | 28 | 23 | 6 | 11 | 26 | 8 | 14 | 0 | 13 | 0 | 3 | 29 | 20 | 31 | 0 | 3 | 11
9 | Cc1nn2c(=O)cc(N3CCOCC3)nc2n1Cc1cccc(Cl)c1Cl [GSK2342769] | 0 | 0 | 9 | 3 | 25 | 0 | 5 | 0 | 1 | 14 | 0 | 0 | 0 | 0 | 0 | 4 | 0 | 0 | 4 | 0
10 | Cn1c(=O)c(F)c(Nc2ccc(I)cc2F)c2c(=O)n(OC[C@H](O)CO)cnc21 | 18 | 12 | 39 | 38 | 11 | 1 | 0 | 6 | 0 | 0 | 3 | 0 | 0 | 0 | 4 | 0 | 0 | 0 | 11 | 0
11 | O=C1NC(=O)C(c2ccccc2)=C1Nc1cccc(O)c1 [SB-390534] | 19 | 0 | 24 | 0 | 0 | 0 | 14 | 7 | 11 | 27 | 9 | 20 | 11 | 0 | 0 | 51 | 16 | 0 | 0 | 17
12 | O=C(Nc1ccc2c(c1)OCO2)NC1CCN(c2ccnc(NCc3ccc(F)cc3)n2)CC1 [GSK1379859] | 1 | 0 | 3 | 99.5 | 0 | 0 | 0 | 0 | 8 | 11 | 0 | 0 | 0 | 0 | 0 | 12 | 0 | 0 | 17 | 0
13 | COc1ccc(Nc2nccc(N3CCC(NS(=O)(=O)c4ccc(NC(C)=O)cc4)C3)n2)cc1 (stereo not drawn) [GSK1379729] | 0 | 0 | 0 | 18 | 6 | 0 | 0 | 5 | 0 | 4 | 14 | 0 | 10 | 18 | 2 | 18 | 2 | 9 | 6 | 0
14 | COc1ccc(-c2cc3c(C)nc(N)nc3n([C@H]3CC[C@H](O)CC3)c2=O)cn1 | 6 | 0 | 0 | 0 | 0 | 0 | 0 | 0 | 0 | 0 | 0 | 0 | 0 | 0 | 0 | 0 | 0 | 0 | 0 | 0
15 | COc1ccc(-n2cnc3c(N)ncnc32)cc1 [SKF-97236] | 0 | 0 | 11 | 22 | 9 | 0 | 9 | 36 | 9 | 13 | 6 | 11 | 0 | 14 | 0 | 11 | 24 | 0 | 0 | 0
16 | COc1cc(OC)cc(-c2cc3cnc(N)nc3nc2NC(=O)NC(C)(C)C)c1 | 23 | 0 | 0 | 0 | 0 | 0 | 0 | 0 | 0 | 0 | 0 | 17 | 0 | 0 | 6 | 0 | 0 | 1 | 0 | 0
17 | Cc1ccc(-c2ccc3c(ccc4sc5c(c43)NC[C@@H](C)N=C5N(C)C)n2)cn1 | 0 | 0 | 0 | 0 | 0 | 0 | 0 | 0 | 0 | 0 | 0 | 0 | 0 | 0 | 3 | 0 | 0 | 0 | 0 | 0
18 | COC(=O)c1c(-c2ccccc2)c2cc(Br)ccc2c(=O)n1Cc1ccc(S(C)(=O)=O)cc1 | 3 | 14 | 0 | 9 | 14 | 0 | 24 | 6 | 0 | 5 | 21 | 23 | 14 | 0 | 22 | 0 | 20 | 11 | 8 | 0
19 | Cc1cc(Nc2nc(-c3cccc(C)n3)nc3ccccc23)ccn1 [GW872411] | 23 | 0 | 24 | 0 | 0 | 7 | 0 | 0 | 7 | 0 | 0 | 0 | 0 | 23 | 0 | 0 | 0 | 0 | 0 | 13
20 | Nc1n[nH]c2ncc(-c3ccccc3)cc12 [SB-517081] | 25 | 0 | 10 | 0 | 7 | 0 | 0 | 36 | 8 | 8 | 2 | 9 | 7 | 12 | 2 | 0 | 0 | 0 | 0 | 8
21 | Nc1ncnc2c1ncn2-c1ccc(Cl)cc1 [AH2635] | 9 | 4 | 0 | 0 | 0 | 0 | 0 | 46 | 0 | 0 | 0 | 0 | 0 | 0 | 3 | 20 | 0 | 0 | 0 | 0
